Assay outcomes (PubChem BioAssay)
eIF4E-4G inh: eIF4E–eIF4G protein interaction inhibitors, primary screen, biochemical, uHTS, TR-FRET, eIF4GI fragment; Eukaryotic translation initiation factor 4E (Mus musculus) + Eukaryotic translation …; TR-FRET eIF4E-eIF4GI(517-606) binding, 2 h; inhibition, % at 21.7 µM; 220,000 tested, 0.37% active;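 active means inhibition above about 30%, limit read from the data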;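 further: 0% = full FRET control wells and 100% = background wells lacking eIF4GI fragment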
Mcl1 Bid PPI: Mcl-1/Bid binding inhibitors, primary screen, biochemical, TR-FRET, 1536-well; AID 1021, 2008; 220,000 tested, 0.97% active; inhibition, % at 21.7 µM; TR-FRET Mcl-1/Bid-Dy647 peptide binding; Induced myeloid leukemia cell differentiation protein Mcl-1 (Homo sapiens), Q07820;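 active means compounds that cut the binding signal by more than half at the single screening dose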;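 further: His-tagged Mcl-1 with europium anti-His antibody binding Bid BH3 peptide; 0% = Mcl-1 plus peptide wells and 100% = peptide-only wells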
14-3-3 Bad inh: inhibitors of 14-3-3 zeta/Bad binding, primary screen, biochemical, TR-FRET, bovine 14-3-3 zeta. 14-3-3 protein zeta/delta (Bos taurus), P63103. TR-FRET 14-3-3zeta/Dy647-pBad peptide displacement, 1 h. inhibition, % at 21.7 µM. 220,000 tested, 0.71% active. AID 781, 2007;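 active means inhibition above about 70%, limit read from the data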;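 further: 0% = full 14-3-3 plus peptide FRET controls and 100% = background without 14-3-3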
Mcl1 Noxa PPI: Mcl-1/Noxa binding inhibitors, primary screen, biochemical, TR-FRET, 1536-well | 220,000 tested, 1.5% active | Induced myeloid leukemia cell differentiation protein Mcl-1 (Homo sapiens), Q07820 | inhibition, % at 21.7 µM | TR-FRET Mcl-1/Noxa peptide binding, 2 h;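 active means compounds that cut the protein-peptide binding signal by more than 50% relative to plate controls in a single-dose test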;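 further: His-tagged Mcl-1 with rhodamine Noxa BH3 peptide and terbium anti-His antibody; 0% = Mcl-1 plus Noxa peptide wells and 100% = peptide-only wells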
Bim-Mcl-1: inhibitors of Bim peptide binding to Mcl-1, primary screen, biochemical, bead-based flow cytometry, multiplex; Bim peptide-Mcl-1 binding; Induced myeloid leukemia cell differentiation protein Mcl-1 (Homo sapiens), Q07820; inhibition, % at 10 µM; AID 1009, 2008; 190,000 tested, 0.1% active; in the data active means inhibition above about 40%;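 further: 0% = no compound tracer wells and 100% = peptide blocker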
Pf gamet viab: late stage P. falciparum gametocyte viability inhibitors, primary screen, ATP luminescence, HTS; P. falciparum stage V gametocytes, 24 h; inhibition, % at 10.9 µM; 150,000 tested, 0.065% active; AID 743093, 2013;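 active means inhibition above the mean plus 3 SD of compounds within the control limits, set per campaign, cut at about 38% in these data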;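 further: 0% = DMSO wells and 100% = medium only without gametocytes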
Numbers without * were called inactive; nt = no result given; [ ] = dose if it differs, or a comment. Compounds with a hit are over-represented: about 2.7% of the library has one in this group of screens.

SMILES	eIF4E-4G inh	Mcl1 Bid PPI	14-3-3 Bad inh	Mcl1 Noxa PPI	Bim-Mcl-1	Pf gamet viab
O=C1CCCC(O)=C1C1C2=C(CCCC2=O)OC2=C1C(=O)CCC2	0	-16	-10	6	-1	1
C=CCNCCOCCOc1ccc(Cl)cc1C(C)(C)C	3	58*	52	23	-2	7
CCCCCc1nc2c(=O)[nH]c3ccccc3c2o1	1	-19	4	77*	0	nt
O=C1[C@H]2[C@@H](C(=O)N1c1cc(Cl)cc(Cl)c1)[C@]1(C(=O)Nc3ccccc31)N1CCC[C@@H]21	-4	-10	11	21	-3	-49
CCCN(CCC)CCCNC(=O)c1nn(-c2cccc(OC)c2)c(=O)c2ccccc12	-1	-21	-9	1	1	-12
CCCCc1[nH]nc2c1C1(C(=O)N(CC)c3ccccc31)C(C#N)=C(N)O2 (configuration not stated)	-9	0	-10	106*	-2	nt
CCOc1ncccc1C(=O)OCc1ccc(C#N)cc1	-2	0	-1	3	-2	-2
O=C(Nc1ccc(O)c(-c2nc3ccccc3o2)c1)C1(c2ccc(Br)cc2)CCCC1	5	-14	-8	-118	-6	10
CSC1=NC(=O)/C(=C\c2cccc3ccccc23)S1	4	-4	0	18	-2	-3
CC1(C)C2CCC1(CS(=O)(=O)N1CCC(C(=O)O)CC1)C(=O)C2 (configuration not stated)	-2	-13	-4	-5	nt	-6
COc1ccc(NC(=O)C(Cc2ccccc2)n2cccc2)cc1OC (configuration not stated)	-4	-61	-2	1	nt	-16
O=c1oc(-c2ccc(Br)cc2)nc2ccccc12	nt	nt	nt	nt	nt	9
CCOc1ccc2nc(NC(=O)c3cccc(-c4cc5ccccc5oc4=O)c3)sc2c1	9	84*	52	76*	-6	-13
O=C(NC1(C(F)(F)F)N=C2SCCN2C1=O)c1cccnc1 (configuration not stated)	6	-5	-13	-3	-1	10
COC(=O)c1c(N)n(CCCN2CCOCC2)c2nc3ccccc3nc12	0	-16	-2	14	1	15
COc1ccc(CCNc2nc(C)nc3c2oc2ccccc23)cc1OC	0	-1	75*	26	-1	nt
Cc1nc(N2CCN(c3ccccc3)CC2)[nH]c(=O)c1Cc1ccccc1	3	-16	92*	-11	0	-17
COc1ccc(/C=C/C(=O)NC(=S)Nc2cc([N+](=O)[O-])ccc2O)cc1OC	6	13	49	93*	0	4
Cc1ccc(NC(=O)c2noc3c2CCC3)cc1C	24	-50	43	54*	-1	3
COc1ccc(-n2nnnc2SCC(=O)NCc2ccco2)cc1OC	-6	9	-4	23	-2	-1
NC(=O)CC(NC(=O)Cc1ccc(Br)cc1)c1ccc(NC2CCC2)c([N+](=O)[O-])c1 (configuration not stated)	1	-50	0	51*	nt	nt
COc1ccc(/C=N/n2c(=O)[nH]c3c([nH]c4ccc(Cl)cc43)c2=O)cc1CN1CCCCC1	8	-28	16	21	nt	4
COc1ccccc1/C=C1/SC(=O)N(CCC(=O)Nc2ccc(S(=O)(=O)Nc3nccs3)cc2)C1=O	8	-135	-2	78*	-4	27
CCOCCCNC1=C(Cl)C(=O)c2ccccc2C1=O	3	-17	6	64*	nt	12
C[n+]1cccc2ccc3c(c21)OC(N)=C(C#N)C3c1ccccc1 (configuration not stated)	94*	-35	0	8	nt	8
SMILES	eIF4E-4G inh	Mcl1 Bid PPI	14-3-3 Bad inh	Mcl1 Noxa PPI	Bim-Mcl-1	Pf gamet viab
CN(C)c1ccc(NC(=O)Nc2cccc(Cl)c2)cc1	-1	1	0	76*	-5	7
O=C(CNc1ccc2ccccc2c1)N/N=C/c1ccc([N+](=O)[O-])o1	-4	65*	37	70*	0	nt
Cc1ccc2nc(NC(=O)c3ccc(N4C(=O)CCC4=O)cc3)sc2c1	1	0	0	58*	1	-7
O=[N+]([O-])c1ccc(N=Cc2sc3ccccc3c2O)cc1	-3	23	-5	33	-2	21
COC(=O)C(=CC(=CN(C)C)C=C(C(=O)OC)C(=O)OC)C(=O)OC	1	-119	2	6	nt	-10
CC(=O)c1ccc(NC(=O)c2noc3c2CCC3)cc1	15	-25	14	17	6	-24
C=CCC1(/C=N/O)CCOC(C)(C)C1 (configuration not stated)	0	98*	2	-24	nt	-31
NC(=O)c1ccc(N2CCN(c3ccc(O)cc3)CC2)c([N+](=O)[O-])c1	5	-38	-11	64*	4	-22
O=C(COC(=O)c1ccc(NS(=O)(=O)c2cccs2)cc1)NCc1ccco1	20	-22	36	107*	nt	nt
Cc1cc(/C=C(/C#N)c2nc3ccccc3[nH]2)c(C)n1-c1cc(C(=O)O)cc(C(=O)O)c1	4	-73	-1	52*	5	-38
Cc1ccc(C)c(NC(=O)CN(C)C(=O)/C=C/c2ccco2)c1	0	-4	-4	-4	-2	nt
COc1ccc(CCNc2ncnc3c2oc2ccccc23)cc1OC	0	-15	85*	34	-2	nt
COc1ccc(N(CC(=O)NCc2ccccn2)S(=O)(=O)c2ccccc2[N+](=O)[O-])c(OC)c1	-1	-28	-12	0	-2	nt
CCC[N+](CC#CCO)(CC#Cc1ccccc1)CCC	91*	-9	0	7	nt	-3
CC1CN(S(=O)(=O)c2cccc(C(=O)OC/C(O)=C(\C#N)c3nc4ccccc4[nH]3)c2)CC(C)O1 (configuration not stated)	-1	-24	-6	6	-3	16
O=C(CSc1nnc(-c2csc3c2CCCC3)o1)Nc1ccccc1	3	-4	11	-18	-1	nt
CC(=O)c1cc2c(cc1NC(=O)c1c(-c3ccccc3)noc1C)OCO2	-3	-6	-16	-10	-1	11
